CHO-K1 Ca ag = nonselective activator or artifact in parental CHO-K1 cells | activation, % at 3 µM | Fluo-8 calcium fluorescence; scaled to maximal ATP response, vehicle zero | actives 0.48% (n = 360,000); in the data active = activation above about 15%;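 note: untransfected CHO-K1 host cells lacking M1 receptor as counterscreen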
M1 PAM parental = counter-screen for M1 PAMs: effect in parental CHO-K1 cells; actives 0.02% (n = 360,000); activation, % at 3 µM; ATP EC20, Fluo-8 calcium fluorescence; 0% at ATP EC20, 100% at ATP max;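 active = activation above the run cutoff, the mean activation of all test compounds plus 3 SD, cut at about 40% in these data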;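 note: peak over basal fluorescence ratio in a 140 s read after ATP addition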
CHRM1 PAM = positive allosteric modulators of human M1 muscarinic receptor | P11229 | CHO-K1 hM1, Fluo-8 calcium fluorescence, ACh EC20; 0% = ACh EC20, 100% = maximal ACh | activation, % at 3 µM | actives 0.088% (n = 360,000); in the data active = activation above about 19%, passing the limit was not always enough
Target sequence (P11229 whole entry, looked up): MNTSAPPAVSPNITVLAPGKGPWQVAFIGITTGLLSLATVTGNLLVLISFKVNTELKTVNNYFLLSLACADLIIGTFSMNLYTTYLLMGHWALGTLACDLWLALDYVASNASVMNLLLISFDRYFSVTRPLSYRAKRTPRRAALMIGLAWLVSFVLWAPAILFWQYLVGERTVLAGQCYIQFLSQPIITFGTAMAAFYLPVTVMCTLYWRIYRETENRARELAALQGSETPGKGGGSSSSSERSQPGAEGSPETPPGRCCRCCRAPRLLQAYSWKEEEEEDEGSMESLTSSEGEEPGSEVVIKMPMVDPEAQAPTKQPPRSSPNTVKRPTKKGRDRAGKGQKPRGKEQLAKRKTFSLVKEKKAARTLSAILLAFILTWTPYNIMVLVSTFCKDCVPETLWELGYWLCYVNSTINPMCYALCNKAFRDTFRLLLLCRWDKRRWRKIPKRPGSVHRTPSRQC
CHRM1 antagonist = antagonists of human M1 muscarinic receptor; P11229; CHO-K1 hM1, Fluo-8 calcium fluorescence, ACh EC80 antagonist; inhibition, % at 3 µM; actives 1.3% (n = 360,000); AID 588852;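 active = percent inhibition above its own plate's cutoff, namely the mean of that plate's compound wells plus 3 SD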;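 note: peak over basal fluorescence ratio during 140 s after agonist addition; 0% = ACh EC80 plus DMSO and 100% = DMSO alone without agonist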
CHO-K1 Ca antag = counter-screen for M1 antagonists: effect in parental CHO-K1 cells | actives 0.6% (n = 360,000) | inhibition, % at 3 µM | AID 602250 | ATP-induced calcium, Fluo-8 fluorescence;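 active = inhibition above a per-plate cutoff, the plate's mean sample inhibition plus 3 SD, cut at about 24% in these data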;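 note: 0% = DMSO plus EC80 ATP and 100% = DMSO alone without ATP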
M1 ag = agonists of human M1 muscarinic receptor | P11229 | CHO-K1 hM1, Fluo-8 calcium fluorescence, agonist mode; 0% DMSO, 100% acetylcholine EC100 | activation, % at 3 µM | actives 0.33% (n = 360,000);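 active = activation above the run's mean compound activation plus 3 SD, cut at about 16% in these data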;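 note: peak over basal fluorescence ratio within a 140 s kinetic read after compound addition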
* marks the source's active call; other numbers are inactive results; x = no result shown. Compounds with a hit are over-represented: about 2.4% of the library has one in this group of screens.

SMILES | CHO-K1 Ca ag | M1 PAM parental | CHRM1 PAM | CHRM1 antagonist | CHO-K1 Ca antag | M1 ag
O=C(O)c1cccc(Cn2cc(Br)cn2)c1 | 0.1 | 1.9 | -4.4 | -6.8 | 0.6 | -1.7
CC(C)(C)OC(=O)NCc1ccc(CNC(=O)c2nc[nH]c2C(=O)NCc2ccccc2)cc1 | 2.0 | 6.2 | -4.6 | 9.1 | -12.2 | -1.9
CC(Sc1cccc[n+]1[O-])C(=O)NC1CCCCC1C (configuration not stated) | 0.4 | 11.6 | -2.3 | 15.2 | -11.7 | -1.2
COc1ccc(NC(=O)CN(C)C(=O)c2ccc(NS(=O)(=O)c3cccc([N+](=O)[O-])c3)cc2)cc1 | -0.3 | -29.4 | 8.1 | -14.7 | 33.4* | -3.7
COC(=O)c1sccc1S(=O)(=O)Nc1ccc(Cl)cc1 | 5.8 | 2.4 | -7.1 | 9.6 | -13.8 | -2.5
COc1cccc(/C=C/C(=O)OCC(=O)Nc2cccc(S(=O)(=O)N3CCOCC3)c2)c1OC | 0.9 | -0.1 | -1.6 | 3.8 | -6.7 | -1.2
Cc1cc(Cl)c(OCCOCCN2CCN(C)CC2)c(Br)c1 | 0.6 | -10.3 | -8.3 | 15.2 | 15.8 | -10.4
Cc1nc2sc3c(c2c(=N)n1N)CC(C)(C)OC3 | 2.9 | 14.7 | -1.2 | 8.8 | -10.2 | -5.8
Cn1c(N)c(-c2ccccc2)c2ccc([N+](=O)[O-])cc2c1=O | 15.5* | -6.1 | -23.7 | 42.4* | -4.9 | 61.5*
Cn1nc(CC(=O)NCc2ccc(C(F)(F)F)cc2)c2ccccc2c1=O | 7.9 | 1.1 | -3.2 | 9.7 | 3.8 | 5.3
Cc1ccc(NC(=O)c2ccc(CN3CCc4ccccc4C3)cc2)cc1 | 0.5 | 18.2 | -10.3 | 4.7 | -9.9 | -3.6
C=CCNc1nc2cc(-c3ccc(C(=O)N4CCOCC4)cc3)sc2c(=O)n1C | 2.0 | 9.5 | 4.3 | -10.2 | -1.2 | -1.2
COc1ccccc1C(CNC(=O)c1cccc(S(=O)(=O)N2c3ccccc3CC2C)c1)N(C)C (configuration not stated) | 1.0 | 11.3 | -25.9 | 98.6* | -25.0 | -8.2
CCN(CC(=O)N1CCOCC1)S(=O)(=O)c1ccc(Cl)cc1 | 0.8 | 10.9 | 5.4 | -5.3 | -10.3 | -2.1
CC(C)CC(c1nnnn1Cc1cccs1)N1CCN(c2nc3ccccc3s2)CC1 (configuration not stated) | -0.1 | 5.1 | -15.8 | 12.7 | 0.1 | -5.5
CC(C)CC(C(=O)Oc1ccc2c3c(c(=O)oc2c1)CCC3)N1C(=O)c2ccccc2C1=O (configuration not stated) | 0.2 | 12.0 | 5.5 | -12.3 | -7.5 | -0.6
COc1cccc(N/C(N)=N/c2nc(C(F)(F)F)cc(=O)[nH]2)c1 | 17.9* | 18.0 | 1.0 | 3.6 | 7.8 | -6.7
Cc1cccc(-n2ccnc2CN2CCC(CO)(Cc3ccccc3)CC2)c1 | 0.3 | 6.8 | -1.1 | 1.2 | -12.6 | -3.9
CCN=C(NCC)SC1CC(=O)N(c2ccc(OCC)cc2)C1=O (configuration not stated) | 6.4 | -0.6 | -19.9 | 29.5* | 11.3 | 0.3
O=C(CSc1nnc(Cn2nnc3ccccc32)o1)Nc1cccc(Cl)c1 | 4.0 | 3.4 | 6.0 | -0.5 | -13.7 | 0.4
Cc1c(C)n(Cc2ccccc2)c2ncnc(Cl)c12 | 9.4 | -24.9 | -19.3 | 35.1* | 18.8 | -1.3
COc1ccc(S(=O)(=O)Cc2ccc(C(=O)NC3CCCCC3)o2)cc1 | 2.0 | -4.8 | 18.0 | -19.5 | -0.8 | -1.0
COc1cccc(C(=O)C2CCCN(Cc3cccc(OCCO)c3)C2)c1 (configuration not stated) | 0.8 | 4.4 | -4.3 | 2.0 | -6.2 | -10.7
Cn1c(=O)n(Cc2ccc(F)cc2)c(=O)c2c1nc1n2CCN1Cc1ccco1 | 3.9 | -2.6 | -0.1 | 6.7 | -14.1 | -4.2
O=C(Cn1ccccc1=S)c1ccc(Cl)c(Cl)c1 | 2.0 | 24.1 | 7.8 | -6.3 | -15.8 | -6.3
SMILES | CHO-K1 Ca ag | M1 PAM parental | CHRM1 PAM | CHRM1 antagonist | CHO-K1 Ca antag | M1 ag
COc1ccc(C(=O)N=c2sc3c(C)ccc(OC)c3n2C)cc1 | 0.7 | 16.9 | 0.5 | -9.2 | -9.9 | -1.4
COC(=O)COc1ccc(NS(=O)(=O)c2cccc([N+](=O)[O-])c2)cc1 | 1.9 | 24.7 | 10.9 | -2.3 | -8.3 | -6.9
COC(=O)C1CCN(c2cc(=O)n(Cc3ccc(F)cc3)c(=O)[nH]2)CC1 | 0.4 | 14.5 | 7.9 | -11.5 | -3.8 | -0.9
COc1ccc(CNC(=O)c2cnn3c(C(F)F)cc(C)nc23)cc1OC | 3.9 | -4.9 | 5.5 | -7.4 | 25.6* | 4.4
c1ccc(C(Cc2nc(-c3ccncc3)no2)c2ccccc2)cc1 | 4.8 | -1.9 | -15.9 | 24.2* | 15.2 | -3.0
O=C1NC[C@@H](c2ccccc2)OC(=O)[C@H](Cc2ccc(F)cc2)C/C=C\C[C@H]1CC(=O)N(CCO)Cc1ccccc1 | 4.6 | -13.1 | -8.1 | 16.4 | 10.3 | -6.2
CCCS(=O)(=O)NC(=O)C1(C)CCCN(C(=O)C2(c3ccc(Cl)cc3)CCCC2)C1 (configuration not stated) | 0.7 | 16.8 | 2.3 | -12.9 | -16.2 | -2.1
CCC1CCCCN1CCCNC(=O)CN1C(=O)CSc2ccc(S(=O)(=O)N3CCC(C)CC3)cc21 (configuration not stated) | 0.1 | -4.0 | -13.6 | 38.7* | -6.6 | -6.1
CN1OC[C@@H]2CN(S(=O)(=O)c3cccc4ccccc34)[C@H](c3ccc(-c4ccccc4)cc3)C[C@@H]21 | -0.1 | 7.0 | 25.0* | -34.4 | -10.6 | 5.1
COCCNC(=O)c1ccc(N2CC3CC(C2)c2cccc(=O)n2C3)c(NC(=O)c2ccc(Br)o2)c1 (configuration not stated) | 0.9 | 16.6 | 16.4 | -14.7 | -8.7 | 1.2
Cc1ccc(C2(c3ccc(C)cc3)CC2C(=O)Nc2ccc([N+](=O)[O-])cc2O)cc1 (configuration not stated) | 8.6 | 0.4 | -20.1 | 25.3* | 18.3 | 2.7
Cc1occc(=O)c1OCc1c(F)cccc1Cl | 15.8* | 5.5 | 2.9 | 2.0 | 10.3 | -7.0
Cc1cc(Oc2ccccc2)nc(NCc2ccccc2)n1 | 1.1 | -2.1 | -6.3 | 1.4 | 37.8* | 1.8
COc1ccccc1C(CNC(=O)c1cccc(S(=O)(=O)Nc2ccc(C)cc2)c1)N1CCCC1 (configuration not stated) | 2.6 | 17.9 | -23.1 | 77.6* | -0.8 | -7.2

Source: PubChem (The Scripps Research Institute Molecular Screening Center)
